tested on: THRa homodimer (NR concentration 90 nM); experiment: PBM binding z-score (relative to random genomic background probes); higher = stronger binding; sequences stand for … in GC…GCGATTGACAGCGTAGAATGAAGG
Summary of the method: (§1)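 Each nuclear receptor dimer, without ligand, was incubated for 1 h on custom Agilent 4×180K protein-binding microarrays. Binding was detected with antibodies against each partner (one per run), and scanned fluorescence was regression-normalized. The binding z-scores are referenced to random human genomic background probes.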

Sequence | PBM binding z-score
ACTAGCAGGCCAAGTTTGGGTCAATCAAACAAAG | 0.6
GCAGACAGGTGAAACGCAAGTAACTCAGGGTGGC | -0.701
GATACAGGGTCAGCTAGAGGACAGAGTATGGAAA | 1.05
CCAGACAGGTGACAGGTAACTCAGTCTGGTACGC | -0.089
GCGACAGGGGCATCAGCAGGTTACCATAACTTAA | 0.015
CCAACTAGGTCAGAACAGGACAGTGAAGGATGAT | 0.727
TTACCAAGGTGAGCTCAGGTCGTTGATCCAACTC | 1.43
TCTCGGAGGACACGAAGGACAGAGCTTTCCAGAG | 0.544
TCGAGTAGGTTAGGGGCCTTCAGAATGGCGTCGA | -0.629
TCTAGTTGGGCACGGAGGTCACACACGACGGGTA | 1.83
TTACCAAGGTGAAAGGTCGTCGATGCACGCCTTG | 0.956
ACAGACAGGTTAGTGAAGGTAACTCAGCTGGACG | -0.138
GCTATTAGTTGTAAGGGCAACCGAATGATTCTCG | 1.18
GGAACGAGGACAAGTTGATAGCAGAGTTTGATGG | 1.58
AGACTGAGGTTAAGATCAGGGAAACAGAATACAT | 0.489
CCGACTGGGGCAGAACGGTTACCATACCATCCGG | -0.791
GCTACTAGTTGAAAGGGCAACCGAATGATTCTCG | -0.134
TAGCCAAGGTCATGGGCCAGTATACCACGCGAAC | 2.68
TTACCAAGGTGAGCTGAGGTCGTTGAACCAACTC | 2.02
CCGAGTAGGTTATGGGGCATTCCGGCAACGGTGA | 0.142

Sequence | PBM binding z-score
CGTCCAAGGCCAAAGGTCAGTGAAGAGATGACGG | 0.341
GCCAGTTGGTCAGTAAAAGGTCACACACCGGTCG | 1.65
TCTCGTAGATCAAGCAGGTTAAGAAAGCCTGAGT | -0.615
GCTAGTTGGTCAGTAAAAGCTCACACACCGGTCG | -0.166
TCGAGTAGGTTAGGGGCATACAGAATGGCGTCGA | 0.135
TCTATTAGTTGACTAGGGCAACCGAAACAGCGGA | 0.147
CCTATTAGTTGACCATAAGGGCCACCGAAGCTCG | 0.222
GCATATAGGTAATACAAGGTGAAGGTCCGATTGT | 1.09
CAGCCTAGCTCAGGGCCAGTATAGGAGGAACGTT | -0.716
CCTCCGAGGACAGAAGGTCAGAGCTGTCCGCTTT | 1.17
TCATATAGGTAAAAGGTGAAATTCGGTGTGGTAA | 0.523
AGTCAAAGTTCAGGACGAAGTAACGTAAAGCACG | 0.0307
CGAACTAGGTCATCCATGACAGTGAATACATTGA | 0.683
TCTTGTAGATCAATAGAGGTTGAGAAAGTGCGCT | -0.723
CGAACTCGGTCATCCAGGACAGTGAATACATTGA | 0.998
GCTAGTTGGTCAGTAAAAGGTCAGACACCGGTCG | 0.737
TCTTGTAGATAAGCAGGTTAAGAAAGCTGGCCAA | -0.622
TCTATTAGTAGATTAGGGCAACCGAAACAGCGGA | -0.319
ACAGACAGGTGATGAAGGGAACTCAGGCTATCAT | -0.114

tested on: VDR homodimer (NR concentration 270 nM); experiment: as above
Summary of the method: as §1

Sequence | PBM binding z-score
ACTAGCAGGCCAAGTTTGGGTCAATCAAACAAAG | 0.00979
GCAGACAGGTGAAACGCAAGTAACTCAGGGTGGC | -0.62
GATACAGGGTCAGCTAGAGGACAGAGTATGGAAA | 0.873
CCAGACAGGTGACAGGTAACTCAGTCTGGTACGC | -0.0347
GCGACAGGGGCATCAGCAGGTTACCATAACTTAA | 0.188
CCAACTAGGTCAGAACAGGACAGTGAAGGATGAT | 0.723
TTACCAAGGTGAGCTCAGGTCGTTGATCCAACTC | 0.416
TCTCGGAGGACACGAAGGACAGAGCTTTCCAGAG | 0.139
TCGAGTAGGTTAGGGGCCTTCAGAATGGCGTCGA | -0.468
TCTAGTTGGGCACGGAGGTCACACACGACGGGTA | 2.63
TTACCAAGGTGAAAGGTCGTCGATGCACGCCTTG | 0.709
ACAGACAGGTTAGTGAAGGTAACTCAGCTGGACG | -0.0977
GCTATTAGTTGTAAGGGCAACCGAATGATTCTCG | 0.507
GGAACGAGGACAAGTTGATAGCAGAGTTTGATGG | 0.892
AGACTGAGGTTAAGATCAGGGAAACAGAATACAT | 0.3
CCGACTGGGGCAGAACGGTTACCATACCATCCGG | -0.33
GCTACTAGTTGAAAGGGCAACCGAATGATTCTCG | 0.214
TAGCCAAGGTCATGGGCCAGTATACCACGCGAAC | 2.65
TTACCAAGGTGAGCTGAGGTCGTTGAACCAACTC | 2.01
CCGAGTAGGTTATGGGGCATTCCGGCAACGGTGA | 0.147

Sequence | PBM binding z-score
CGTCCAAGGCCAAAGGTCAGTGAAGAGATGACGG | 0.884
GCCAGTTGGTCAGTAAAAGGTCACACACCGGTCG | 1.83
TCTCGTAGATCAAGCAGGTTAAGAAAGCCTGAGT | -0.12
GCTAGTTGGTCAGTAAAAGCTCACACACCGGTCG | -0.217
TCGAGTAGGTTAGGGGCATACAGAATGGCGTCGA | 0.73
TCTATTAGTTGACTAGGGCAACCGAAACAGCGGA | 0.286
CCTATTAGTTGACCATAAGGGCCACCGAAGCTCG | 0.354
GCATATAGGTAATACAAGGTGAAGGTCCGATTGT | -0.214
CAGCCTAGCTCAGGGCCAGTATAGGAGGAACGTT | -0.754
CCTCCGAGGACAGAAGGTCAGAGCTGTCCGCTTT | 0.494
TCATATAGGTAAAAGGTGAAATTCGGTGTGGTAA | 0.37
AGTCAAAGTTCAGGACGAAGTAACGTAAAGCACG | 1.27
CGAACTAGGTCATCCATGACAGTGAATACATTGA | 1.17
TCTTGTAGATCAATAGAGGTTGAGAAAGTGCGCT | -0.179
CGAACTCGGTCATCCAGGACAGTGAATACATTGA | 1.15
GCTAGTTGGTCAGTAAAAGGTCAGACACCGGTCG | 0.607
TCTTGTAGATAAGCAGGTTAAGAAAGCTGGCCAA | -0.0851
TCTATTAGTAGATTAGGGCAACCGAAACAGCGGA | -0.419
ACAGACAGGTGATGAAGGGAACTCAGGCTATCAT | -0.128
